CYP2C19 inhib: inhibitors of human CYP2C19 | P33261 | CYP2C19 Supersomes, luciferin-H EGE luminescence, 30 min | inhibition, % at 5 µM | actives 21% (n = 96,000) | AID 778;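 active = CYP2C19 inhibition above a set limit at 5 µM in the primary screen, cut at about 50% in these data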;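 note: plate controls were negative control wells for no effect and 2.5 mM tranylcypromine positive control for full effect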
CYP2C9 inhib: inhibitors of human CYP2C9. CYP2C9 Supersomes, luciferin-H conversion, luminescence. inhibition, % at 5 µM. actives 20% (n = 96,000). AID 777;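 active = blocking of liver enzyme CYP2C9 beyond about 50% at 5 µM, limit read from the data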
Cav3 T inh: human Cav3.2 channel inhibition, primary screen; O95180; Cav3.2-expressing cells, Fluo-4 calcium fluorescence FDSS; active compounds read low; B-score at 10 µM; actives 4% (n = 100,000); AID 449739;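 active = single-dose well whose peak fluorescence ratio is a statistical outlier from its plate by either plate-standardised score or position-corrected B-score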
CYP2C19 activ: increases human CYP2C19 enzyme activity; recombinant CYP2C19, luciferin-H EGE luminescence; active compounds read high; 0 = fully inhibited enzyme, 1 = untreated enzyme; P33261; activation factor at 5 µM; 96,000 tested, under 10 active;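 active = activation factor of at least 2 at 5 µM in the primary screen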;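 note: 0 = wells with 2.5 mM tranylcypromine and 1 = vehicle-only wells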
CYP2C9 act: increases human cytochrome P450 2C9 activity. P11712. recombinant CYP2C9, luciferin-H conversion, luminescence; active compounds read high; factor 1 = untreated enzyme, 0 = blocked. activation factor at 5 µM. actives 1.4% (n = 96,000). AID 1024;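 active = activation factor of 2 or more for CYP2C9 at a 5 µM dose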;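 note: 0 = sulfaphenazole-blocked wells and 1 = vehicle-only wells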
* hit, by the source's call; / = not tested or not shown. A selection: hits, their analogues and other compounds. The true share with any hit is near 27%.

SMILES	CYP2C19 inhib	CYP2C9 inhib	Cav3 T inh	CYP2C19 activ	CYP2C9 act
CCCCN(CCCC)S(=O)(=O)c1ccc(NC(=O)c2cccs2)cc1	60*	91*	-0.78	0.4	0.1
O=C(Nc1ccc(F)cc1)C(c1ccccc1)N1CCN(C(=O)c2ccco2)CC1 (stereo not drawn)	22	71*	0.95	0.8	0.3
CCOC(=O)c1ccc(Cn2c(-c3ccccc3)nnc2-c2ccccc2)o1	31	58*	-3.7	0.7	0.4
CCCn1nnnc1SCC(=O)NCc1ccc(OC)cc1	20	-14	0.54	0.8	1.1
CC(C)(C)C(=O)Nc1ccnc(-c2cccnc2)n1	83*	59*	1.2	0.2	0.4
CC1=CC(C)(C)N2C(=O)C3(C(C#N)=C(N)Oc4cc(O)ccc43)c3c(C)c(C)cc1c32 (stereo not drawn)	89*	94*	-4.1*	0.1	0.1
COc1ccc(CNC(=O)C(C#N)c2nc3ccccc3nc2N2CCCC2)cc1 (stereo not drawn)	16	24	-7.3*	0.8	0.8
CCOC(=O)CN(C(=O)CNC(=O)c1cccs1)C(C(=O)NC1CCCC1)c1cccnc1 (stereo not drawn)	17	12	-0.29	0.8	0.9
CCCS(=O)(=O)NCCc1cc2ccc(OC)cc2[nH]c1=O	-7	-7	-0.096	1.1	1.1
COc1cc(C(=O)N(Cc2ccc(F)cc2)C2CCS(=O)(=O)C2)cc(OC)c1OC (stereo not drawn)	-5	8	1.7	1	0.9
O=C(c1ccco1)N1CCN(Cc2cccc(F)c2)CC1	43	-2	-0.085	0.6	1
CC(=O)N1CCc2c(sc(NC(=O)CN3C(=O)CCC3=O)c2C(N)=O)C1	/	/	-0.73	/	/
COc1ccc(CCNC(=O)C(=O)NCc2ccccc2)cc1OC	2	15	-0.21	1	0.9
C=CCn1c(=O)c2ccccc2n2c(SCC(N)=O)nnc12	-11	-10	0.43	1.1	1.1
Nc1cc(-c2ccc(Cl)cc2)nn1S(=O)(=O)c1ccc(Cl)cc1	18	25	-0.44	0.8	0.8
CCCC(C(=O)NCc1ccco1)N(C(=O)CNS(=O)(=O)c1ccccc1)c1ccccc1OC (stereo not drawn)	40	12	-5.4*	0.6	0.9
CCCCN1C(=O)C(O)(CC(=O)c2ccco2)c2cc(Br)ccc21 (stereo not drawn)	67*	39	-0.26	0.3	0.6
CCN1C(=O)/C(=C\c2cccs2)C(C(=O)OC)=C1C	14	51*	0.64	0.9	0.5
COc1ccc(CNC(=O)CSc2nc3nc(C)cc(C)n3n2)cc1	20	61*	0.25	0.8	0.4
Cc1ccccc1N1CCN(Cc2c(C#N)c3ccccc3n2C)CC1	67*	-4	-0.53	0.3	1
CCN1CCN(C(=O)c2ccc(Cl)c(S(=O)(=O)N3CCOCC3)c2)CC1	10	28	1.3	0.9	0.7
CC(C)C(=O)N(c1ccc2oc(=O)sc2c1)S(=O)(=O)c1cccs1	97*	61*	-0.0067	0	0.4
O=C(CSc1nnc(-c2ccc3c(c2)OCCO3)o1)N1CCCC1	28	18	/	0.7	0.8
CCC(C)N1C(=O)/C(=C/c2c(NCCCOC(C)C)nc3c(C)cccn3c2=O)SC1=S (stereo not drawn)	33	57*	-5.1*	0.7	0.4
CN1CCN(Cc2ccc(-c3ccc(Cl)cc3)o2)CC1	57*	7	-1.3	0.4	0.9
SMILES	CYP2C19 inhib	CYP2C9 inhib	Cav3 T inh	CYP2C19 activ	CYP2C9 act
CCOC(=O)C1CCCN(C(=O)CCNS(=O)(=O)c2ccc3c(c2)CCC(=O)N3)C1 (stereo not drawn)	-18	1	0.8	1.2	1
CC12CCC(CC1)C(C)(C)O2	/	/	0.45	/	/
Oc1ccc(C(c2nnnn2C2CCCC2)N2CCc3ccccc3C2)cc1 (stereo not drawn)	94*	81*	-6.9*	0.1	0.2
O=C(CSc1nc2ccccc2s1)N1CCOCC1	78*	26	0.3	0.2	0.7
CCOC(=O)c1sc(NC(NC(=O)c2ccco2)(C(=O)OC)C(F)(F)F)nc1C (stereo not drawn)	7	56*	/	0.9	0.4
CCc1cccc(NC(=O)CS(=O)Cc2nc(-c3ccc(C)cc3)oc2C)c1 (stereo not drawn)	77*	88*	-6.7*	0.2	0.1
C=CCOc1ccc(CNc2nn[nH]n2)cc1	47	16	0.85	0.5	0.8
Cc1cc2n(n1)C(c1sccc1C)Nc1c(C)cccc1-2 (stereo not drawn)	43	29	-1.3	0.6	0.7

Source: PubChem BioAssay (several laboratories)
